# Laboratory results taken from PubChem BioAssay AID1159580 (chemical genetic matrix, 2015).
# Hit rate of the full screen: of about 5,500 compounds, about 2,000 (36%) were called active. Another 18% or so got no clear call; they are omitted. This is one part of the list. Unmarked numbers belong to inactive results. Rule as the data show it: active = normalized growth mostly below about 0.91 (no sharp cut-off); inconclusive = no clear call, values can overlap the other calls; inactive = mostly above about 0.92.
# Assay: chemical genetic growth profiling, strain panel (AID 1159580);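 also: tested at 20 µM; growth read once vehicle control cultures reached saturation at 30 °C; 1 = growth at the plate median or of vehicle wells; lower values mean less growth of the strain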
# Conditions: S. cerevisiae deletion strains, growth OD
# [1] = locus YAR019C, strain CDC15, stronger effect = lower value
# [2] = locus YBL105C, strain PKC1, stronger effect = lower value
# [3] = locus YBR135W, strain CKS1, stronger effect = lower value
# [4] = locus YBR136W, strain MEC1, stronger effect = lower value
# [5] = locus YBR160W, strain CDC28, stronger effect = lower value
# [6] = locus YDL017W, strain CDC7, stronger effect = lower value
# [7] = locus YDL028C, strain MPS1, stronger effect = lower value
# [8] = locus YDL101C, strain DUN1, stronger effect = lower value
# [9] = locus YDL108W, strain KIN28, stronger effect = lower value
# [10] = locus YDL132W, strain cdc53, stronger effect = lower value
# [11] = locus YDL214C, strain PRR2, stronger effect = lower value
# [12] = locus YDR052C, strain DBF4, stronger effect = lower value
# [13] = locus YDR054C, strain cdc34, stronger effect = lower value
# [14] = locus YDR226W, strain ADK1, stronger effect = lower value
# [15] = locus YDR477W, strain SNF1, stronger effect = lower value
# [16] = locus YER123W, strain YCK3, stronger effect = lower value
# [17] = locus YER133W, strain GLC7, stronger effect = lower value
# [18] = locus YFL009W, strain cdc4, stronger effect = lower value
# [19] = locus YFL029C, strain CAK1, stronger effect = lower value
# [20] = locus YFR003C, strain YPI1, stronger effect = lower value
# [21] = locus YFR019W, strain FAB1, stronger effect = lower value
# [22] = locus YFR028C, strain CDC14, stronger effect = lower value
# [23] = locus YGR040W, strain KSS1, stronger effect = lower value
# [24] = locus YGR052W, strain FMP48, stronger effect = lower value
# [25] = locus YGR092W, strain DBF2, stronger effect = lower value
# [26] = locus YHR030C, strain SLT2, stronger effect = lower value
# [27] = locus YHR079C, strain IRE1, stronger effect = lower value
# [28] = locus YHR082C, strain KSP1, stronger effect = lower value
# [29] = locus YHR205W, strain SCH9, stronger effect = lower value
# [30] = locus YIL147C, strain SLN1, stronger effect = lower value
# [31] = locus YJL095W, strain BCK1, stronger effect = lower value
# [32] = locus YJL128C, strain PBS2, stronger effect = lower value
# [33] = locus YJL157C, strain FAR1, stronger effect = lower value
# [34] = locus YJR016C, strain ILV3, stronger effect = lower value
# [35] = locus YJR066W, strain TOR1 (second series), stronger effect = lower value
# [36] = locus YJR066W, strain TOR1, stronger effect = lower value
# [37] = locus YKL048C, strain ELM1, stronger effect = lower value
# [38] = locus YKL067W, strain YNK1, stronger effect = lower value
# [39] = locus YKL101W, strain HSL1, stronger effect = lower value
# [40] = locus YKL193C, strain SDS22, stronger effect = lower value
# [41] = locus YKL203C, strain TOR2, stronger effect = lower value
# [42] = locus YLR133W, strain CKI1, stronger effect = lower value
# [43] = locus YLR403W, strain SFP1, stronger effect = lower value
# [44] = locus YML070W, strain DAK1, stronger effect = lower value
# [45] = locus YMR001C, strain CDC5, stronger effect = lower value
# [46] = locus YMR205C, strain PFK2 (second series), stronger effect = lower value
# [47] = locus YMR277W, strain FCP1, stronger effect = lower value
# [48] = locus YNL006W, strain LST8, stronger effect = lower value
# [49] = locus YNL020C, strain ARK1, stronger effect = lower value
# [50] = locus YNL161W, strain CBK1, stronger effect = lower value
# [51] = locus YNL183C, strain NPR1, stronger effect = lower value
# [52] = locus YNL207W, strain RIO2, stronger effect = lower value
# [53] = locus YNL222W, strain SSU72, stronger effect = lower value
# [54] = locus YNL307C, strain MCK1 (second series), stronger effect = lower value
# [55] = locus YOL078W, strain AVO1, stronger effect = lower value
# [56] = locus YOL136C, strain PFK27, stronger effect = lower value
# [57] = locus YOR061W, strain CKA2, stronger effect = lower value
# [58] = locus YOR119C, strain RIO1, stronger effect = lower value
# [59] = locus YOR231W, strain MKK1, stronger effect = lower value
# [60] = locus YOR329C, strain SCD5, stronger effect = lower value
# [61] = locus YPL031C, strain PHO85, stronger effect = lower value
# [62] = locus YPL153C, strain RAD53, stronger effect = lower value
# [63] = locus YPL204W, strain HRR25, stronger effect = lower value
# [64] = locus YPL209C, strain IPL1, stronger effect = lower value
# [65] = locus YPL256C, strain CLN2, stronger effect = lower value
# [66] = locus YPR025C, strain CCL1, stronger effect = lower value
# [67] = locus YPR106W, strain ISR1, stronger effect = lower value
# [68] = locus YPR111W, strain DBF20, stronger effect = lower value
# [69] = strain NNK1, stronger effect = lower value
# [70] = strain TSCII, stronger effect = lower value
smiles,measurement,setting,value
O=C(NCCNc1ncc(Cl)cc1C(F)(F)F)C(F)(F)Sc1ccccc1,normalized growth,[1],0.982
same,normalized growth,[2],0.978
same,normalized growth,[3],0.975
same,normalized growth,[4],0.984
same,normalized growth,[5],0.979
same,normalized growth,[6],0.977
same,normalized growth,[7],0.992
same,normalized growth,[8],0.982
same,normalized growth,[9],0.981
same,normalized growth,[10],0.977
same,normalized growth,[11],0.987
same,normalized growth,[12],0.982
same,normalized growth,[13],0.991
same,normalized growth,[14],0.982
same,normalized growth,[15],0.996
same,normalized growth,[16],1.01
same,normalized growth,[17],1
same,normalized growth,[18],0.979
same,normalized growth,[19],0.984
same,normalized growth,[20],0.985
same,normalized growth,[21],0.996
same,normalized growth,[22],0.982
same,normalized growth,[23],0.991
same,normalized growth,[24],1.14
same,normalized growth,[25],0.994
same,normalized growth,[26],1.2 [resistant] (active)
same,normalized growth,[27],1.17
same,normalized growth,[28],1.19
same,normalized growth,[29],0.975
same,normalized growth,[30],0.986
same,normalized growth,[31],1.16
same,normalized growth,[32],0.934
same,normalized growth,[33],0.985
same,normalized growth,[34],0.989
same,normalized growth,[35],1.01
same,normalized growth,[36],1.19
same,normalized growth,[37],0.973
same,normalized growth,[38],0.991
same,normalized growth,[39],0.984
same,normalized growth,[40],0.973
same,normalized growth,[41],1.08
same,normalized growth,[42],0.979
same,normalized growth,[43],0.998
same,normalized growth,[44],0.986
same,normalized growth,[45],0.969
same,normalized growth,[46],0.984
same,normalized growth,[47],0.975
same,normalized growth,[48],0.983
same,normalized growth,[49],0.978
same,normalized growth,[50],0.984
same,normalized growth,[51],1.13
same,normalized growth,[52],0.989
same,normalized growth,[53],0.976
same,normalized growth,[54],0.972
same,normalized growth,[55],0.981
same,normalized growth,[56],1
same,normalized growth,[57],0.992
same,normalized growth,[58],1.02
same,normalized growth,[59],1.12
same,normalized growth,[60],0.985
same,normalized growth,[61],0.99
same,normalized growth,[62],1.01
same,normalized growth,[63],0.995
same,normalized growth,[64],0.983
same,normalized growth,[65],1.25 [resistant] (active)
same,normalized growth,[66],0.984
same,normalized growth,[67],0.982
same,normalized growth,[68],0.979
same,normalized growth,[69],0.993
same,normalized growth,[70],0.978
O=C(NCCNc1ncc(C(F)(F)F)cc1Cl)C(F)(F)Sc1ccccc1,normalized growth,[1],0.985
same,normalized growth,[2],0.983
same,normalized growth,[3],0.971
same,normalized growth,[4],0.973
same,normalized growth,[5],0.984
same,normalized growth,[6],0.977
same,normalized growth,[7],0.97
same,normalized growth,[8],0.976
same,normalized growth,[9],0.957
same,normalized growth,[10],0.988
same,normalized growth,[11],0.898
same,normalized growth,[12],0.986
same,normalized growth,[13],0.978
same,normalized growth,[14],0.982
same,normalized growth,[15],0.919
same,normalized growth,[16],0.828
same,normalized growth,[17],0.924
same,normalized growth,[18],0.982
same,normalized growth,[19],0.988
same,normalized growth,[20],0.972
same,normalized growth,[21],0.885
same,normalized growth,[22],0.989
same,normalized growth,[23],0.916
same,normalized growth,[24],0.978
same,normalized growth,[25],0.909
same,normalized growth,[26],0.99
same,normalized growth,[27],0.994
same,normalized growth,[28],1
same,normalized growth,[29],0.912
same,normalized growth,[30],0.974
same,normalized growth,[31],0.98
same,normalized growth,[32],0.914
same,normalized growth,[33],0.887
same,normalized growth,[34],0.974
same,normalized growth,[35],0.899
same,normalized growth,[36],0.989
same,normalized growth,[37],0.939
same,normalized growth,[38],0.91
same,normalized growth,[39],0.908
same,normalized growth,[40],0.984
same,normalized growth,[41],0.991
same,normalized growth,"locus YLR113W, strain HOG1, stronger effect = lower value",0.883
same,normalized growth,[42],0.916
same,normalized growth,[43],0.922
same,normalized growth,[44],0.876
same,normalized growth,[45],0.978
same,normalized growth,[46],0.907
same,normalized growth,[47],0.983
same,normalized growth,[48],0.978
same,normalized growth,[49],0.894
same,normalized growth,[50],0.985
same,normalized growth,[51],0.961
same,normalized growth,[52],0.983
same,normalized growth,[53],0.979
same,normalized growth,[54],0.905
same,normalized growth,[55],0.98
same,normalized growth,[56],0.893
same,normalized growth,[57],0.868
same,normalized growth,[58],0.966
same,normalized growth,[59],0.939
same,normalized growth,[60],0.987
same,normalized growth,[61],0.912
same,normalized growth,[62],0.907
same,normalized growth,[63],0.936
same,normalized growth,[64],0.975
same,normalized growth,[65],1
same,normalized growth,[66],0.98
same,normalized growth,[67],0.984
same,normalized growth,[68],0.968
same,normalized growth,[69],0.982
same,normalized growth,[70],0.982
